PubChem BioAssay (NCATS)
Values joined by “and” are separate entries in the source; they are usually repeats but may differ in a detail not shown here. Identical values can stand only once. Results filed as inconclusive are left out. Active and inactive are the calls of the source. Unless noted, calls follow the shape of the dose curve; as a rule, active = well fitted curve in the direction sought with a large enough effect; inconclusive = small, poorly fitted or top-dose-only effect, or another doubt; inactive = no such curve, though single readings can be large; an effect the other way counts as inactive or inconclusive.

Legend:
[1] = qHTS to identify inhibitors of the type 1 interferon - major histocompatibility complex class I in skeletal muscle: primary screen against the NCATS Mechanism Interrogation Plate v5.0 (MIPE) Libary (AID 1347411); also: nearly all actives have a fitted effect of over 65% in size; also: potency is read from the fitted curve at half-maximal effect;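 as to activity change, negative = inhibition: plate controls were vehicle for no effect and reference inhibitor for full effect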
Procedure, shortened: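 Immortalized human C25cl48 myoblasts with HiBit knocked into endogenous HLA-B*08:01 were stimulated with 4.0 ng/ml IFN-beta and exposed to compounds (11-point 1:3 titration, top 46 uM final) for 24 hrs at 37 C; HiBiT lytic luminescence measured.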

[2] = Primary qHTS for inhibitors of nuclear receptor binding SET domain protein 2 (NSD2) in an isogenic RCH-ACV NSD2 p.E1099K mutant (9B) (AID 1645876); also: nearly all actives have a fitted effect of over 70% in size; also: potency is read from the fitted curve at half-maximal effect
[3] = Primary qHTS for inhibitors of nuclear receptor binding SET domain protein 2 (NSD2) in an RCH-ACV wild type WT cells (2C) (AID 1645877); also: nearly all actives have a fitted effect of over 70% in size; also: potency is read from the fitted curve at half-maximal effect
[4] = molecular target: Glutathione peroxidase 1 (Homo sapiens) (UniProt P07203); experiment: Primary qHTS Assay for Inhibitors of Recombinant Selenoprotein Glutathione Peroxidase 1 (GPX1) (AID 1845191); also: nearly all actives have a fitted effect of over 65% in size
Procedure, shortened: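 10 nM GPX1 + cpd, 30 min RT; start w/ 1 mM GSH, 0.5 mM cumene hydroperoxide, 0.5 mM NADPH, 100 nM GR, 0.01% BSA; buffer 50 mM Tris-HCl pH 7.5, 2 mM EDTA, 150 mM NaCl; Fl 340/450, 0 & 15 min.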

[5] = molecular target: Phospholipid hydroperoxide glutathione peroxidase GPX4 (Homo sapiens) (UniProt P36969); experiment: Primary qHTS Assay for Inhibitors of Recombinant Selenoprotein Glutathione Peroxidase 4 (GPX4) (AID 1845192); conditions: outcome: dose series up to 50 µM unless noted; also: nearly all actives have a fitted effect of over 65% in size; as to activity change, negative = inhibition: % is scaled to controls: 0 for no effect and ±100 for the full control effect
Procedure, shortened: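 NADPH consumption, followed by fluorescence at 340/450 nm between 0 and 15 min, reports GPX4 activity via coupled glutathione reductase (100 nM). Enzyme 200 nM was pre-exposed to compound 30 min; 0.5 mM cumene hydroperoxide and 1 mM GSH served as substrates.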

[6] = qHTS drug screen for cell cycle checkpoint inhibitors in PARPi-resistant BRCA-mutant ovarian cancer cell lines. (AID 1963452; calls by dose curve; also: potency is read from the fitted curve at half-maximal effect); conditions: PEO1/OlaR viability, CellTiter-Glo luminescence, 96 h; for Z-AUC: stronger effect = lower value
Procedure, shortened: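 PEO1, PEO4 and PEO1/OlaR ovarian cancer cells, 600 per well, exposed 96 h at 37C to a dilution series. Viability read by CellTiter-Glo luminescence, normalized to DMSO and empty wells; activity summarized as Z-AUC.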

[7] = qHTS assay to identify inhibitors of the type 1 interferon - major histocompatibility complex class I in skeletal muscle: Counter screen cell viability and HiBit confirmation (AID 1347412); conditions: iHSKM muscle cells + IFN-b, HiBiT or CellTiter-Glo, 24 h; for activity change, negative = inhibition: at 45.9 µM (top of the series); also: potency is read from the fitted curve at half-maximal effect; as to activity change, negative = inhibition: % is scaled to controls: 0 for no effect and ±100 for the full control effect; as to all read-outs here: nearly all actives have a fitted effect of over 60% in size
Procedure, shortened: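 Luminescence read-out: Nano-Glo HiBiT lytic signal from C-terminally HiBiT-tagged HLA-B in CRISPR-edited human myoblasts, plus CellTiter Glo ATP as viability counter screen. IFN-beta 4.0 ng/ml; 24 hrs treatment at 37 C, 5% CO2.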

[8] = molecular target: Calcium and integrin-binding protein 1 (Homo sapiens) (UniProt Q99828); experiment: Primary qHTS for Identification of Calcium Integrin Binding Protein 1 (CIB1) Competitor (AID 1508620);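 also: GST tagged CIB1 binding a fluorescein labelled alphaIIb integrin peptide tracer; top concentration of the series differs between compounds; % is scaled to controls: 0 for no effect and ±100 for the full control effect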
Procedure, shortened: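 CIB1-GST (1 uM final) and compound incubated 15 min at room temperature before adding FITC-alphaIIb peptide tracer (100 nM final). Competition for binding read by fluorescence polarization (ex 480, em 540) after another 15 min at room temperature.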

[9] = NCATS anti-infectives library activity on the primary C. elegans qHTS viability assay (AID 1745855; calls by dose curve; also: potency is read from the fitted curve at half-maximal effect)
Procedure, shortened: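 Viability is taken from GFP fluorescence of PE254-GFP-FLuc C. elegans imaged by laser cytometry over 7 days. Ten L1 worms per well grow at 21 °C on TOP10 E. coli capsules with titrated compound; levamisole marks toxicity.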

[10] = NCATS anti-infectives library activity on HEK293 viability as a counter-qHTS vs the C. elegans viability qHTS (AID 1745854); also: % is scaled to controls: 0 for no effect and ±100 for the full control effect
Procedure, shortened: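 HEK293 cells, 1500 per well, exposed 24 hr at 37C in 5% CO2 to compounds in a 1:5 titration, up to 41.7 uM final. Viability read as CellTiter-Glo luminescence after 10 min at room temperature.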

[11] = molecular target: Cytochrome P450 2D6 (Homo sapiens) (UniProt P10635); experiment: Cytochrome P450 family 2 subfamily D member 6 (CYP2D6) small molecule antagonists: luciferase biochemical (cell-free) qHTS assay (AID 1645840; active = well fitted curve in the direction sought with a large enough effect in the repeat runs; an effect the other way counts as inactive or inconclusive; also: nearly all actives have a fitted effect of over 55% in size; also: potency is read from the fitted curve at half-maximal effect)
Procedure, shortened: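 P450-Glo luminescent screen: recombinant CYP2D6 enzyme–proluciferin substrate mix preincubated with compound 10 min at room temperature, then NADPH regeneration added for 1 h at room temperature. Detection reagent added for 20 min; luciferin light read as relative luminescence units.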

[12] = molecular target: Cytochrome P450 2C9 (Homo sapiens) (UniProt P11712); experiment: Cytochrome P450 family 2 subfamily C member 9 (CYP2C9) small molecule antagonists: luciferase biochemical (cell-free) qHTS assay (AID 1645842; active = well fitted curve in the direction sought with a large enough effect in the repeat runs; an effect the other way counts as inactive or inconclusive; also: potency is read from the fitted curve at half-maximal effect; nearly all actives have a fitted effect of over 55% in size)
Procedure, shortened: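 Luminescence, after 20 min with luciferin detection reagent, reflected CYP2C9 turnover during a 1 h NADPH-driven reaction at 37C. Enzyme-substrate mix contained 0.4% bovine serum albumin and was preincubated with compound 10 min at room temperature.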

[13] = measured here: PEO1 parental Z-AUC

Chain of Glutathione peroxidase 1 (Homo sapiens) (P07203 whole entry, looked up): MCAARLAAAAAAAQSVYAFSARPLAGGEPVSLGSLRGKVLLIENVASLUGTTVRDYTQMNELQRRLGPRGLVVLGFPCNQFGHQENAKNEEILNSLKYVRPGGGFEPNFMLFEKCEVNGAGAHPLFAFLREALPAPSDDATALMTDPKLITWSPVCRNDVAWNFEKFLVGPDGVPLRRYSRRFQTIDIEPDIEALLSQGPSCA
Chain of Phospholipid hydroperoxide glutathione peroxidase GPX4 (Homo sapiens) (P36969 whole entry, looked up): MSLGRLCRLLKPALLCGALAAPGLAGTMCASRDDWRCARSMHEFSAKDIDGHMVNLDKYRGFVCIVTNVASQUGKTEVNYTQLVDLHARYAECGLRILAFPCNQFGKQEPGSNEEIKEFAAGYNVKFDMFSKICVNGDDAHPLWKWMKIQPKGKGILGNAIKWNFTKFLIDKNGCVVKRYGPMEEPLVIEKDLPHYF
Chain of Cytochrome P450 2D6 (Homo sapiens) (P10635 whole entry, looked up): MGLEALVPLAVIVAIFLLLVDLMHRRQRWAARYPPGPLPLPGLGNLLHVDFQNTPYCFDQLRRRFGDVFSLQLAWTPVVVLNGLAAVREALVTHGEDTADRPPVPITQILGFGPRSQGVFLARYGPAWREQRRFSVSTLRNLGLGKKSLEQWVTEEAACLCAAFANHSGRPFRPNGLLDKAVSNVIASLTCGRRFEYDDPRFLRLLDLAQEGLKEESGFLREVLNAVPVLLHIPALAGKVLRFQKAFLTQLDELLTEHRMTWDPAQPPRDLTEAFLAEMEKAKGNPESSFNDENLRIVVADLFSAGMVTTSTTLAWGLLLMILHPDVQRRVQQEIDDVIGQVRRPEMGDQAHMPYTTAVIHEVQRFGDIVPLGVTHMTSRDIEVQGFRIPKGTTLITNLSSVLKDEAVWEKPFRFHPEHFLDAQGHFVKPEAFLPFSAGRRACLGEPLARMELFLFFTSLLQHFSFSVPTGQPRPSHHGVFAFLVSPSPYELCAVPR
Chain of Calcium and integrin-binding protein 1 (Homo sapiens) (Q99828 whole entry, looked up): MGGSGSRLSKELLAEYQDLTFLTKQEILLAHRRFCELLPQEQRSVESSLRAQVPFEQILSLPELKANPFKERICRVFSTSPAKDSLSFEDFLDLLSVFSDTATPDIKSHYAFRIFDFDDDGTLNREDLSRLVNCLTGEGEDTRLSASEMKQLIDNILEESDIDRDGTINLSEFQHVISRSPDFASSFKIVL
Chain of Cytochrome P450 2C9 (Homo sapiens) (P11712 whole entry, looked up): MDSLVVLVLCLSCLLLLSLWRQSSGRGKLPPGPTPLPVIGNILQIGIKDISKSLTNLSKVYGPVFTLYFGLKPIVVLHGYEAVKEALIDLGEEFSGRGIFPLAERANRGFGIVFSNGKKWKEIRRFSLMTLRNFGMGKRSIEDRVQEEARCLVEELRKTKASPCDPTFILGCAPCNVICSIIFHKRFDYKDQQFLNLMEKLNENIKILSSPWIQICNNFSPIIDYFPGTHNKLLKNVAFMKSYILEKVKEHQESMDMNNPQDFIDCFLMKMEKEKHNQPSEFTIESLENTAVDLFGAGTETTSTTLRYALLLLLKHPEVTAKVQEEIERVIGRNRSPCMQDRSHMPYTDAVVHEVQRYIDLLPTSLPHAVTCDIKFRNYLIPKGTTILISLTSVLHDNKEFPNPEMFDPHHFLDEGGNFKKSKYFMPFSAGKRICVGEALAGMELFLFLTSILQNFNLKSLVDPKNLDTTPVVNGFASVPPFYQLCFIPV

Row | SMILES | Potency [1] | Potency [2] | Potency [3] | Potency [4] | Potency [5] | Z-AUC [6] | Z-AUC [6, 13] | Z-AUC ([6]; measured here: PEO4 Z-AUC) | Potency ([7]; HiBiT) | activity change, negative = inhibition ([7]; Viability) | activity change, negative = inhibition ([7]; HiBiT) | Potency [8] | Potency [9] | Potency [10] | Potency [6] | Potency [11] | Potency [12]
1 | CCc1c(-c2ccccc2C)nc2c(C#N)c[nH]n2c1=O | 829 nM (active) and 1.31 µM (active) | inactive | inactive | inactive | inactive | 1.17 (inactive) and -0.599 (inactive) | 1.23 and -0.433 | 1.49 and -0.54 | 1.4 µM (active) and 787 nM (active) | 16.2% (inactive) and -8.52% (inactive) | – | – | – | – | – | – | –
2 | Cc1cc2cc(Oc3ccnc(Nc4cccc(CS(=O)(=O)NCCN(C)C)c4)n3)ccc2[nH]1 | 13.1 µM (active) | 8.33 µM (active) | – | inactive | inactive | 0.517 (inactive) | 0.192 | 0.0861 | 22.2 µM (active) | -27.6% (inactive) | – | – | – | – | – | – | –
3 | Cc1ccc(NC(=O)c2ccc3c(c2)OCCO3)cc1NC(=O)c1ccc2nc(OCCN3CCCC3)ccc2c1 | 0.286 µM (active) | 0.0574 µM (active) | 45.6 nM (active) | inactive | inactive | -1.99 (inactive) | -1.87 | -2.21 | 0.557 µM (active) | -19.9% (inactive) | – | – | – | – | – | – | –
4 | C[C@@H](Oc1ccc2[nH]nc(/C=C/c3cnn(CCO)c3)c2c1)c1c(Cl)cncc1Cl | 0.93 µM (active) | 0.833 µM (active) | 417 nM (active) | inactive | – | -1.01 (inactive) | -0.521 | -0.403 | 0.557 µM (active) | – | – | – | – | – | – | – | –
5 | COc1nc(OCc2cccc(-c3ccccc3)c2C)ccc1CNCCNC(C)=O | 16.5 µM (active) | 7.42 µM (active) | 7420 nM (active) | inactive | inactive | -0.638 (inactive) | -0.646 | -0.574 | – | – | -16.7% (inactive) | – | – | – | – | – | –
6 | CN(C)C[C@@H]1CCn2cc(c3ccccc32)C2=C(C(=O)NC2=O)c2cn(c3ccccc23)CCO1 | 4.66 µM (active) | 7.42 µM (active) | – | inactive | inactive | 0.756 (inactive) | 0.389 | 0.797 | 27.9 µM (active) | – | – | – | – | – | – | – | –
7 | CNc1nc(-c2ccc3c(N)n[nH]c3c2)cc(N2C[C@@H](C(=O)NC3CCCCC3)CC[C@H]2C)n1 | 13.1 µM (active) | 0.525 µM (active) | 833 nM (active) | inactive | inactive | -1.31 (inactive) | 0.449 | -0.0883 | 31.3 µM (active) | – | – | – | – | – | – | – | –
8 | Cc1[nH]c(/C=C2\C(=O)Nc3ccc(S(=O)(=O)Cc4c(Cl)cccc4Cl)cc32)c(C)c1C(=O)N1CCC[C@@H]1CN1CCCC1 | 5.23 µM (active) | 6.61 µM (active) | 5250 nM (active) | inactive | inactive | 0.541 (inactive) | 0.565 | 0.0929 | 22.2 µM (active) | – | – | – | – | – | – | – | –
9 | O=C(/C=C/c1ccc2ccc(C(F)(F)F)cc2n1)c1ccncc1 | 5.23 µM (active) | 2.35 µM (active) | 2090 nM (active) | inactive | inactive | -0.632 (inactive) | -0.753 | -0.961 | 4.43 µM (active) | – | – | – | – | – | – | – | –
10 | Clc1cccc(-c2ccc(-c3nnc(CCCc4ccc5cccnc5n4)o3)cc2)c1 | inactive | inactive | inactive | inactive | inactive | 1.61 (inactive) | 1.52 | 1.67 | – | – | – | inactive | – | – | – | – | –
11 | CCC[C@H](NC(=O)/C(C#N)=C/c1cccc(Br)n1)c1ccccc1 | 4.15 µM (active) | 11.8 µM (active) | 13200 nM (active) | inactive | inactive | 0.211 (inactive) | 0.0929 | 0.0816 | 6.25 µM (active) | – | – | – | 4.09 µM (active) | – | – | – | –
12 | COc1ccc(N2C(=O)N(c3c(C)cccc3Cl)Cc3cnc(Nc4ccc(C5CCN(C)CC5)cc4OC)nc32)nc1 | 14.7 µM (active) | 3.32 µM (active) | 3720 nM (active) | inactive | inactive | -1.61 (inactive) | -1.1 | -0.332 | 14 µM (active) | – | – | – | – | – | – | – | –
13 | Cc1c(-c2ccc(-c3ccccc3F)cc2)nc2ccc(F)cc2c1C(=O)O | inactive | 0.105 µM (active) | 148 nM (active) | inactive | inactive | – | -1.54 | -1.34 | – | – | – | – | – | inactive | 2.75 µM (active) | – | –
14 | Cc1cccc(/C=N/Nc2cc(N3CCOCC3)nc(OCCc3ccccn3)n2)c1 | inactive | 0.468 µM (active) | 296 nM (active) | inactive | inactive | 0.655 (inactive) | 0.0151 | 0.106 | – | – | – | – | – | inactive | – | 10.7 µM (active) | 7.56 µM (active)
15 | C[C@H](CCC(=O)O)[C@H]1CC[C@H]2[C@@H]3[C@@H](O)C[C@@H]4C[C@H](O)CC[C@]4(C)[C@H]3CC[C@]12C | inactive | inactive | – | inactive | inactive | 0.396 (inactive) | 1.43 | 1.41 | – | – | – | – | – | – | – | inactive | –
16 | C[C@]12CCC3[C@@H](CC[C@H]4NC(=O)C=C[C@]34C)[C@@H]1CC[C@@H]2C(=O)Nc1cc(C(F)(F)F)ccc1C(F)(F)F (stereo partly specified) | inactive | inactive | inactive | inactive | inactive | -1.09 (inactive) | -1.05 | -1.07 | – | – | – | – | – | inactive | – | – | –
